Records with an inconclusive call do not appear. The source made the active and inactive calls. Unless noted, calls follow the shape of the full dose curve.

Assay [1] is described as follows: Primary qHTS for inhibitors of SARS-S pseudo-typed particle cell entry (AID 1479145). Also: nearly all actives have a fitted effect of over 45% in size. Also: potency is read from the fitted curve at half-maximal effect. Conditions: SARS-S pseudotyped particle cell entry, luciferase reporter; series mostly up to 57.1 µM.
Assay [2] can be described thus: Primary qHTS for Huh7 cytotoxicity: counterscreen for inhibitors of MERS-S pseudotyped particle cell entry (AID 1479147). Conditions: cell viability read-out; series mostly up to 57.1 µM. (In general: Quantitative high-throughput screening tests each substance at several concentrations.)
Assay [3] addresses Protein phosphatase 1D (Homo sapiens) (UniProt O15297). In words: RapidFire Mass Spectrometry qHTS Assay for Modulators of WT P53-Induced Phosphatase 1 (WIP1) (AID 1347424; active = well fitted curve in the direction sought with a large enough effect; an effect the other way counts as inactive or inconclusive). Conditions: WIP1 dephosphorylation of phosphopeptide, RapidFire MS; series mostly up to 63 µM. Put shortly: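 RapidFire MS readout of dephosphorylated VEPPL-S-QETFS product, with 1 uM isotope-labelled peptide standard. Reaction: 10 nM WIP1, 2 uM phosphopeptide substrate, 5 min, room temperature, after 1 h compound preincubation; stopped with 0.5% formic acid.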

The target is the same in assay [4]. In words: Rhodamine-PBP qHTS Assay for Modulators of WT P53-Induced Phosphatase 1 (WIP1) (AID 1347425; active = well fitted curve in the direction sought with a large enough effect; an effect the other way counts as inactive or inconclusive). Conditions: recombinant WIP1, Rhodamine-PBP phosphate fluorescence, real-time; series mostly up to 57.5 µM. Put shortly:
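Steps: enzyme with Rh-PBP sensor and compounds, room-temperature incubation of 1 hr, baseline read, addition of VEPPL-pS-QETFS (10 uM final), kinetic fluorescence reads at 525/598 nm. Activity equals final minus baseline signal.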

Assay [5] concerns the target Calcium and integrin-binding protein 1 (Homo sapiens) (UniProt Q99828). In words: Primary qHTS for Identification of Calcium Integrin Binding Protein 1 (CIB1) Competitor (AID 1508620; active = well fitted curve in the direction sought with a large enough effect; an effect the other way counts as inactive or inconclusive; also: top concentration of the series differs between compounds). Conditions: CIB1-GST / FITC-alphaIIb peptide fluorescence polarization; series mostly up to 114 µM. Put shortly: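 Fluorescence polarization competition: GST-tagged CIB1 (1 uM final) preincubated with compound 15 min at room temperature, then FITC-labelled alphaIIb peptide (100 nM final) added. After 15 min at room temperature, polarization read at Ex 480/Em 540.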

Assay [6] can be described thus: Primary qHTS for inhibitors of MERS-S pseudo-typed particle cell entry (AID 1479149). Also: nearly all actives have a fitted effect of over 60% in size. Conditions: MERS-S pseudotyped particle entry, luciferase; series mostly up to 57.1 µM.
The nature of assay [7]: Primary qHTS for Vero E6 cytotoxicity: counterscreen for inhibitors of SARS-S pseudo-typed particle cell entry (AID 1479150). Conditions: cell viability; series mostly up to 57.1 µM.

Chain of Protein phosphatase 1D (Homo sapiens) (O15297 whole entry, looked up): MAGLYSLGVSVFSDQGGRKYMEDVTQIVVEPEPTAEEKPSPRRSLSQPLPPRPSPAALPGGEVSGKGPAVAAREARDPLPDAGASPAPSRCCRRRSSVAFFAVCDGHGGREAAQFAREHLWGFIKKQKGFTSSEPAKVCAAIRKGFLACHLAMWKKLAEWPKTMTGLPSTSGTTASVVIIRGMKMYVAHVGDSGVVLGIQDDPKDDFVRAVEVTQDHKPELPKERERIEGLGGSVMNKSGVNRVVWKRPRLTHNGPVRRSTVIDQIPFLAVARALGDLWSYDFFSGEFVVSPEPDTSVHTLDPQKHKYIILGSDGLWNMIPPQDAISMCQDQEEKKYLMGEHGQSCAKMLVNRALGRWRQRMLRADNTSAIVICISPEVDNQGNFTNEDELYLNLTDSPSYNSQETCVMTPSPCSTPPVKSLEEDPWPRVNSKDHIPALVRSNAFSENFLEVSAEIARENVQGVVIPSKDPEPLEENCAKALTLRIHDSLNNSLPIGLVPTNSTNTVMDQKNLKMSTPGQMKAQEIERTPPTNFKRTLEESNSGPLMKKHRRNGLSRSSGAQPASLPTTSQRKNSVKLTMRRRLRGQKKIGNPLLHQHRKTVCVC
Chain of Calcium and integrin-binding protein 1 (Homo sapiens) (Q99828 whole entry, looked up): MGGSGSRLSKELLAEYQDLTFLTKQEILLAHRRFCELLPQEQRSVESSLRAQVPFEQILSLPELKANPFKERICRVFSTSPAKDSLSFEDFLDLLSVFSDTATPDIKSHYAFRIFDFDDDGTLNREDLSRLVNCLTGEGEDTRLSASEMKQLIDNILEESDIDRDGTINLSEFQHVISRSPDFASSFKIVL

In the case of `CCCCCCCCCCCCCCCC[N+](C)(C)Cc1ccccc1`, the Potency in assay [1] is 7.94 µM (active). The Potency result in assay [2] was “inactive”.

`C[C@]12CC[C@H]3[C@@H](CCC4=CC(=O)CC[C@@H]43)[C@@H]1CC[C@@H]2O`: the Potency result in assay [3] and in assay [5] was “inactive” each time. For the same compound, the result in assay [4] was inactive.

With `C[C@H]1C[C@H]2[C@@H]3CCC4=CC(=O)C=C[C@]4(C)[C@H]3C(=O)C[C@]2(C)[C@@]1(O)C(=O)CO`, the Potency entry in assay [1], in assay [2], in assay [6] and in assay [7] was “inactive” throughout.

Turning to `CCCOc1ccc2nc(NC(=O)OC)[nH]c2c1`, the Potency result in assay [1], in assay [2], in assay [6] and in assay [7] was “inactive” in each case.

In the case of `Nc1ccc2cc3ccc(N)cc3nc2c1`, the Potency in assay [1] was 14.1 µM (active).

Take `COc1ccc2c3c1O[C@H]1[C@@H](O)C=C[C@H]4[C@@H](C2)N(C)CC[C@@]341`: the Potency result in assay [3] and in assay [5] was “inactive” throughout. For the same compound, the result in assay [4] was inactive.

`O=C(O)c1cn(-c2ccc(F)cc2)c2cc(N3CCNCC3)c(F)cc2c1=O`: the Potency entry in assay [1], in assay [2], in assay [6] and in assay [7] was “inactive” in each case.

Regarding `Nc1ccc(S(=O)(=O)Nc2nccs2)cc1`, the Potency result in assay [1], in assay [2], in assay [6] and in assay [7] was “inactive” throughout.

With `CCO[C@@H]1O[C@H](C(COCc2ccccc2)OCc2ccccc2)[C@H](OCc2ccccc2)[C@H]1O` (some centres not stated), the Potency result in assay [1], in assay [2], in assay [6] and in assay [7] was “inactive” each time.

As to `Cc1cccc(C)c1NC(=O)C(C)N` (configuration not stated), the Potency entry in assay [1], in assay [2], in assay [6] and in assay [7] was “inactive” throughout.

With `CCOC(=O)[C@H](CCc1ccccc1)N[C@H]1CS[C@H](c2cccs2)CN(CC(=O)O)C1=O`, the Potency result in assay [1], in assay [2], in assay [6] and in assay [7] was “inactive” in each case.

With `CCn1cc(C(=O)O)c(=O)c2cc(F)c(N3CCNCC3)nc21`, the Potency result in assay [1], in assay [2], in assay [6] and in assay [7] was “inactive” each time.

For `Cn1cnc2c1c(=O)[nH]c(=O)n2C`, the Potency result in assay [1], in assay [2], in assay [6] and in assay [7] was “inactive” throughout.

On to `CCC(C(=O)OCCN1CCOC(c2ccccc2)C1C)c1ccccc1` (configuration not stated), for which the Potency entry in assay [1], in assay [2], in assay [6] and in assay [7] was “inactive” each time.

As to `CC(CNC1CCCCC1)OC(=O)c1ccccc1` (configuration not stated), the Potency result in assay [1], in assay [2], in assay [6] and in assay [7] was “inactive” throughout.

Turning to `CCOC(=O)c1cccc(N)c1`, the Potency result in assay [1], in assay [2], in assay [6] and in assay [7] was “inactive” throughout.

Turning to `CCCCCOc1ccc(C2SC(=O)NC2=O)cc1OCC` (configuration not stated), the Potency result in assay [1], in assay [2], in assay [6] and in assay [7] was “inactive” throughout.

`CC1=C(C)C(=O)C(C(CCCCCC(=O)O)c2ccccc2)=C(C)C1=O` (configuration not stated): the Potency result in assay [1], in assay [2], in assay [6] and in assay [7] was “inactive” each time.

As for `Oc1cccc(-c2c3nc(c(-c4cccc(O)c4)c4ccc([nH]4)c(-c4cccc(O)c4)c4nc(c(-c5cccc(O)c5)c5ccc2[nH]5)CC4)C=C3)c1`, the Potency result in assay [1], in assay [2], in assay [6] and in assay [7] was “inactive” each time.

As for `CC(=O)OCC1=C(C(=O)O)N2C(=O)[C@@H](NC(=O)CSc3ccncc3)[C@H]2SC1`, the Potency entry in assay [1], in assay [2], in assay [6] and in assay [7] was “inactive” in each case.

As to `CC1(C)[C@@H](OC(=O)CCC(=O)O)CC[C@]2(C)[C@H]3C(=O)C=C4[C@@H]5C[C@@](C)(C(=O)O)CC[C@]5(C)CC[C@@]4(C)[C@]3(C)CC[C@@H]12`, the Potency result in assay [1], in assay [2], in assay [6] and in assay [7] was “inactive” each time.

On to `C[N+](C)(C)CCOC(=O)CCC(=O)OCC[N+](C)(C)C`, for which the Potency result in assay [1], in assay [2], in assay [6] and in assay [7] was “inactive” each time.

As for `Cc1cc(=O)oc2cc(O)ccc12`, the Potency entry in assay [1], in assay [2], in assay [6] and in assay [7] was “inactive” throughout.

For the compound `O=C(O)CCC(=O)Nc1ccc(S(=O)(=O)Nc2nccs2)cc1`, the Potency entry in assay [1], in assay [2], in assay [6] and in assay [7] was “inactive” throughout.

Turning to `CCOC(=O)n1ccn(C)c1=S`, the Potency entry in assay [1], in assay [2], in assay [6] and in assay [7] was “inactive” in each case.

Take `CCCCNc1cc(C(=O)O)cc(S(N)(=O)=O)c1Oc1ccccc1`: the Potency result in assay [1], in assay [2], in assay [6] and in assay [7] was “inactive” throughout.

Take `CC1(C)S[C@@H]2[C@H](N=CN3CCCCCC3)C(=O)N2[C@H]1C(=O)O`: the Potency result in assay [1], in assay [2], in assay [6] and in assay [7] was “inactive” each time.

As for `Cc1ccc(=O)n(-c2ccccc2)c1`, the Potency entry in assay [1], in assay [2], in assay [6] and in assay [7] was “inactive” each time.

With `C[C@H]1COc2c(C3(N)CC3)c(F)cc3c(=O)c(C(=O)O)cn1c23`, the Potency result in assay [1], in assay [2], in assay [6] and in assay [7] was “inactive” throughout.

Turning to `C=CCOc1ccccc1OCC(O)CNC(C)C` (configuration not stated), the Potency entry in assay [1], in assay [2], in assay [6] and in assay [7] was “inactive” each time.

In the case of `CC(C)(C)NCC(O)COc1cccc2c1CCC(=O)N2` (configuration not stated), the Potency result in assay [1], in assay [2], in assay [6] and in assay [7] was “inactive” throughout.

Values taken from PubChem BioAssay (NCATS).
